Bioassay records as filed in PubChem.
PDI turbidity – inhibitors of human protein disulfide isomerase. PDI insulin aggregation turbidity, A650, 90 min. inhibition, % at 10 µM. hit rate 0.052% among 350,000. AID 588391;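 active means mean inhibition across replicates of 30% or more, whatever share of single replicates reach that level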
CendR NRP1 mod – alters CendR peptide binding to human NRP-1; O14786; FAM-RPARPAR peptide binding to NRP-1, fluorescence polarization; inhibition, % at 25 µM; hit rate 0.85% among 360,000;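 active means inhibition or corrected inhibition above about 18%, plus a signal ratio from 0.5 to 1.5, limit read from the data, passing the limit was not always enough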
Target sequence (O14786 whole entry, looked up): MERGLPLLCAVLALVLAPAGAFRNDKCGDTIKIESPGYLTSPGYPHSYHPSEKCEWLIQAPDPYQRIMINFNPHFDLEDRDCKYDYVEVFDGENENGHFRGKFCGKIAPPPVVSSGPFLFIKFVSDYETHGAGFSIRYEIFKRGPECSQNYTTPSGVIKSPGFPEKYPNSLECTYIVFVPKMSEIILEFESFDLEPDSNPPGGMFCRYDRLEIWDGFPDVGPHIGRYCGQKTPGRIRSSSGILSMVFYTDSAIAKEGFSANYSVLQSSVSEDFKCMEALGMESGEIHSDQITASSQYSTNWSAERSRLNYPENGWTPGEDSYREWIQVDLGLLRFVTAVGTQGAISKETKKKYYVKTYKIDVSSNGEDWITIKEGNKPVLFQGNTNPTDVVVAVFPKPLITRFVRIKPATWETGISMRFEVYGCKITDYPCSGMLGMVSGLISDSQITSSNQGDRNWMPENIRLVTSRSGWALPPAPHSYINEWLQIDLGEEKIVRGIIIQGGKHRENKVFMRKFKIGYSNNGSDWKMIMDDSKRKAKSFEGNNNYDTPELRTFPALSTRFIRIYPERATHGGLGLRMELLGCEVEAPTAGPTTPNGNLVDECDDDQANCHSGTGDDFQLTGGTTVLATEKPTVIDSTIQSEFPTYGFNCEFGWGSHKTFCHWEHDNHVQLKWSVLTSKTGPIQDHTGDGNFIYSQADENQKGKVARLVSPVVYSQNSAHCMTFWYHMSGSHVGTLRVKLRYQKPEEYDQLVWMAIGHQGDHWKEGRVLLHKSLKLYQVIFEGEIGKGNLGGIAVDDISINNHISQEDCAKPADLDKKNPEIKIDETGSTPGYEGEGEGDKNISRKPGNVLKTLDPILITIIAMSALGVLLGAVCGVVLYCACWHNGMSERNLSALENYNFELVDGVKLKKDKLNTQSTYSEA
PglD DTNB – blocks C. jejuni PglD acetyltransferase activity | purified PglD enzyme, DTNB colorimetric CoA detection | inhibition, % at 12.5 µM | AID 602405 | hit rate 0.098% among 360,000; in the data active means inhibition above about 16%, passing the limit was not always enough
ERp5 block – ERp5 (human) disulfide isomerase inhibition; Q15084; ERp5 insulin aggregation, absorbance 650 nm, 90 min; inhibition, % at 9.99 µM; hit rate 0.05% among 350,000;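 active means mean replicate inhibition above about 25%, with every replicate also reaching it, limit read from the data, passing the limit was not always enough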
ARNT TACC3 PPI – disrupts binding between human ARNT and TACC3. Q9Y6A5. AlphaScreen His-ARNT PAS-B/GST-TACC3 binding, luminescence; TACC3 fragment carries E629A point mutation. hit rate 0.66% among 390,000. inhibition, % at 9.99 µM;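 active means mean inhibition of replicates at least 50% and at least half of replicates each reaching 50%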
ALR H2O2 inh – inhibitors of human sulfhydryl oxidase ALR; P55789; purified ALR, DTT oxidation, H2O2 HRP-luminol luminescence; inhibition, % (concentration not given with the values); hit rate 3.8% among 290,000;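 active means mean replicate inhibition above about 79%, with every replicate also reaching it, limit read from the data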
Numbers stand for hits; – = inactive; · = not tested or not shown. The full list was thinned out, with hits kept by preference.

SMILES	PDI turbidity	CendR NRP1 mod	PglD DTNB	ERp5 block	ARNT TACC3 PPI	ALR H2O2 inh
COc1ccccc1CNc1ccc(C(=O)O)cc1	–	–	–	·	–	–
C[C@@H]1CN([C@H](C)CO)C(=O)c2cc(NC(=O)Cc3ccccc3)ccc2O[C@@H](C)CCCCO[C@H]1CN(C)Cc1ccc(C(F)(F)F)cc1	·	·	–	·	–	·
Oc1cccc(Nc2ccccc2)c1	·	–	–	–	·	99.0
CCOC(=O)C1CCCN(C(=S)Nc2ccc(Nc3ccccc3)cc2)C1 (stereo unspecified)	–	–	–	–	–	97
Cc1ccc(F)cc1C(=O)N1CCCCC1c1cc(C(=O)NCc2ccccc2)no1 (stereo unspecified)	–	22	–	–	·	·
O=C(COC(=O)c1ccc(N2CCCC2=O)cc1)c1ccccc1	–	28	–	–	–	–
O=C(c1ccccc1)c1coc2ccc(O)c(Cl)c12	–	–	–	–	–	99
COC(=O)CCCC1=CC2=C(c3ccccc3)C(=O)C(C)(OC(=O)C3CCCC3)C(=O)C2=CN1CC(C)C (stereo unspecified)	–	28	–	–	–	·
O=C(O)c1cc2ccccc2cn1	–	–	–	–	77	·
CO[C@H]1CN(C)C(=O)c2ccc(NC(C)=O)cc2OC[C@@H](C)N(Cc2cncnc2)C[C@H]1C	·	·	–	–	–	·
Cc1cc(Cl)ccc1OCC(=O)NNC(=O)C1CCCO1 (stereo unspecified)	–	25.1	·	–	–	–
O=C(c1cc(-c2ccccc2)on1)N1CCN(c2ccccc2)CC1	–	–	–	–	–	–
O=C(C1CCCC1)N1CC2(C1)[C@@H](c1ccccc1)[C@H](CO)N2C(=O)CC1CC1	·	·	·	–	·	·
COc1ccc(C)cc1NC(=S)NNC(=O)c1ccccc1Cl	–	–	–	·	–	77
COCCNC(=O)C[C@H]1CC[C@@H]2[C@H](COC[C@@H](O)CN2S(=O)(=O)c2ccccc2C)O1	·	·	–	–	–	·
Fc1ccc(C2=CC(c3ccco3)n3ncnc3N2)cc1 (stereo unspecified)	–	37.7	–	·	–	–
CN(C)C(=O)c1ccc(-c2ccc([C@@H]3[C@H](CO)N4CCCCN(Cc5ccncc5)C[C@@H]34)cc2)cc1	·	·	–	–	–	·
COc1cccc(-c2ccc3c(c2)O[C@H](CN(C)C(=O)C2CC2)[C@H](C)CN([C@@H](C)CO)S3(=O)=O)c1	·	·	–	–	–	·
N#CC1=C(N)NC(SCC(=O)c2ccc(Br)cc2)=C(C#N)C12CCCCC2	–	–	–	–	–	–
CCCCC(NC(=O)Cc1c(C)c2cc3c4c(oc3c(C)c2oc1=O)CCCC4)C(=O)O (stereo unspecified)	–	–	–	–	–	–
CC(=O)Nc1ccc(Nc2ccccc2)cc1	–	–	–	–	–	99
COCCCN1CC(=O)N2C(c3cccc(OC)c3)c3[nH]c4ccccc4c3C[C@H]2C1=O (stereo partly specified)	–	–	–	–	–	99.5
COCCNC(=O)C[C@@H]1CC[C@H]2[C@H](COc3ccc(NC(C)=O)cc3C(=O)N2C)O1	·	·	–	·	–	·
O=C(NCC(c1ccco1)N1CCc2ccccc21)c1ccccc1Br (stereo unspecified)	–	–	–	–	–	–
Cc1nc2ccccn2c1C(=O)NNC(=S)Nc1ccccc1	–	–	·	–	–	97
SMILES	PDI turbidity	CendR NRP1 mod	PglD DTNB	ERp5 block	ARNT TACC3 PPI	ALR H2O2 inh
CC(=O)c1ccc(S(=O)(=O)Nc2cccc(S(=O)(=O)NC3=NCCC3)c2)cc1	–	–	–	·	–	100
Clc1cccc(-c2ccc(CNCc3ccccn3)o2)c1	–	–	–	–	74	–
O=C(N/N=C/c1cc([N+](=O)[O-])ccc1O)C1CC1	–	–	–	–	54.2	–
CCn1c(CNC(=O)c2cccs2)nnc1SCC(=O)Nc1cc(Cl)ccc1C	–	–	–	·	–	–
COc1cc(/C=C/C(=O)OCC(=O)NC2CCS(=O)(=O)C2)ccc1O (stereo unspecified)	–	–	–	·	–	·
COc1ccc(NC(=O)CSc2c(C)nn(-c3nnc(C)c(=O)[nH]3)c2C)cc1	–	–	–	·	60	–
O=C(NC(=S)Nc1ccc(O)cc1)c1cncc(Br)c1	–	–	·	–	–	99
Cc1cccc(C2CN(C)CCc3c2cc(O)c(O)c3Cl)c1 (stereo unspecified)	–	–	–	–	–	98
CCn1c(CS(=O)Cc2ccc(Cl)cc2Cl)nnc1SCc1c(Cl)cccc1Cl (stereo unspecified)	–	–	–	–	–	99
COc1cccc(CNS(=O)(=O)c2cc(CN3C(=O)c4cccnc4C3=O)ccc2OC)c1	–	–	–	–	50	–
CNc1sc(C(=O)c2ccc(F)cc2)c(N)c1-c1nc2ccccc2s1	–	–	–	·	–	91
Cc1ccc(C2(c3noc(CN(C)Cc4cnn(C)c4)n3)CCCC2)cc1	–	34.3	–	–	·	–
O=C(NC1CCCC1)N[C@H]1CC[C@H](CC(=O)N2CCOCC2)O[C@H]1CO	·	·	–	–	–	·
Cc1ccc(Nc2nc(N)nc(CN3CCCCCC3)n2)cc1	–	–	–	·	50	–
CCC(=O)Nc1ccc(C(=O)NCCCn2ccnc2)cc1	–	–	·	·	·	100
C[C@@H]1CN([C@H](C)CO)C(=O)c2cc(NC(=O)CCCN(C)C)ccc2O[C@@H](C)CCCCO[C@H]1CN(C)Cc1ccc(C(F)(F)F)cc1	·	·	–	–	–	·
NC(=S)NN=Cc1nccc2ccccc12	–	–	–	–	77.3	·
CCOc1cccc(/C=N/NC(=O)CC2C(=O)NN=C2C)c1O (stereo unspecified)	–	–	·	–	–	98
Cc1ccc(C)c(SCC(=O)N(C)CC(=O)Nc2ccc(N3CCOCC3)cc2)c1	–	–	·	–	–	98
O=C(CCCn1c(SCC(=O)c2ccc(O)c(O)c2)nc2ccccc2c1=O)NCC1CCCO1 (stereo unspecified)	–	–	–	·	–	99
CCCCCc1c(C)nc(Nc2ccccc2)[nH]c1=O	–	38.1	–	·	–	–
CCCCCOC(=O)CC(C(=O)OCCCCC)N1CCCCC1 (stereo unspecified)	–	–	–	·	–	–
CCN(C(=O)CSc1nnc(-c2ccccc2Cl)n1C1CCCC1)C1CCS(=O)(=O)C1 (stereo unspecified)	–	20	–	·	–	–
CO[C@@H]1CN(C)C(=O)c2ccc(NS(=O)(=O)c3cn(C)cn3)cc2OC[C@@H](C)N(CC2CC2)C[C@@H]1C	·	·	–	–	–	·
Cc1ccc(S(=O)(=O)Nc2cc(C)c(O)c(S(=O)(=O)c3ccc(C)cc3)c2)cc1	–	–	–	–	–	–
